Bioassay records: PubChem BioAssay, Broad Institute
Hedgehog inh: Sonic Hedgehog pathway inhibition | Shh-LIGHT2 Gli-luciferase reporter, 30 h | inhibition, % (no concentration beside the values) | actives 2.1% (n = 22,000) | AID 2313;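 active = mean inhibition across valid replicates above about 65%, limit read from the data; inconclusive = mean under the limit, yet half or more replicates past it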;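 also: pathway switched on by Shh-conditioned medium diluted 1 in 25 in low serum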
NOMO-1 viab: STK33 inhibitor candidate reducing NOMO-1 cell viability | NOMO-1 AML viability, CellTiter-Glo luminescence, 72 h | inhibition, % (concentration not given with the values) | actives 7.5% (n = 37,000); in the data active = inhibition above about 80%; inconclusive = no clear call, values can overlap the other calls
MITF inhib: inhibitors of MITF | TRPM1 promoter luciferase, luminescence, 24 h | inhibition, % (concentration not given with the values) | actives 0.28% (n = 37,000) | AID 2240; in the data active = inhibition above about 85%; inconclusive = no clear call, values can overlap the other calls; inactive = below about 68%;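 also: human melanocyte line stably carrying TRPM1 promoter luciferase reporter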
An asterisk follows results filed as active; ? = inconclusive; . = no result given. A selection: hits, their analogues and other compounds. The true share with any hit is near 8.1%.

SMILES | Hedgehog inh | NOMO-1 viab | MITF inhib
Cc1ccc(S(=O)(=O)N(C)C[C@H]2OCCCC[C@@H](C)Oc3ccc(NS(=O)(=O)c4ccc(Cl)cc4)cc3C(=O)N([C@H](C)CO)C[C@@H]2C)cc1 | . | ? | 45
O=C(CSc1nnc(-c2ccncc2)n1-c1ccc(Cl)cc1)Nc1ccccc1-c1ccccc1 | . | 5 | -12
CC(C)NC(=O)Nc1ccc2c(c1)C(=O)N([C@@H](C)CO)C[C@@H](C)[C@@H](CN(C)Cc1ccncc1)O2 | . | 8 | 12
COc1ccccc1NC(=O)c1cnc(Nc2nc3ccccc3o2)nc1C | . | 18 | -81
Cc1ccc(S(=O)(=O)Nc2cccc3c2O[C@@H](CN(C)Cc2ccc(C(F)(F)F)cc2)[C@@H](C)CN([C@@H](C)CO)C3=O)cc1 | 7 | 17 | 12
C[C@H]1CN([C@@H](C)CO)C(=O)Cc2cc(NC(=O)CCCCCC(=O)Nc3ccccc3N)ccc2O[C@@H]1CN(C)C(=O)Nc1ccccc1 | . | -1 | 6
C[C@H]1CN([C@@H](C)CO)C(=O)Cc2cc(NC(=O)Nc3ccccc3)ccc2O[C@@H]1CN(C)S(=O)(=O)c1ccc(Cl)cc1 | -30 | 20 | 21
CC(Oc1ccc(Br)cc1)C(=O)Nc1ccccc1[N+](=O)[O-] (stereo not given) | . | -14 | -12
COc1ccc(NC(=O)Nc2cccc3c2O[C@H](CN(C)S(=O)(=O)c2ccc(Cl)cc2)[C@@H](C)CN([C@H](C)CO)C3=O)cc1 | 4 | 26 | -11
C[C@H]1CN([C@@H](C)CO)C(=O)Cc2cc(NC(=O)Nc3ccc(F)cc3)ccc2O[C@H]1CN(C)Cc1ccc(C(=O)Nc2ccccc2N)cc1 | . | 128* | 30
COc1cc2c(cc1NC(=S)NCCc1ccc(OC)c(OC)c1)oc1ccccc12 | . | 7 | 46
COc1ccc(OC)c(NC(=O)c2ccc(C)c(S(=O)(=O)Nc3ccc(C)cc3)c2)c1 | . | 103* | 51
CCc1ccc(-c2cn3c4ccccc4nc3n2CCN2CCOCC2)cc1 | . | 36 | 25
COc1ccc(NC(=O)Nc2ccc3c(c2)CC(=O)N([C@H](C)CO)C[C@@H](C)[C@@H](CN(C)CC2CCCCC2)O3)cc1 | -30 | 31 | -3
COc1ccc(CN(C)C[C@@H]2Oc3ccc(NC(=O)CCCCCC(=O)Nc4ccccc4N)cc3CC(=O)N([C@@H](C)CO)C[C@@H]2C)cc1 | . | 127* | 27
COC(=O)C1=C(N)C(C(=O)OC)=c2s/c(=C/c3ccccc3)c(=O)n2C1c1ccccc1 (stereo not given) | -47 | 30 | -22
COc1c(-c2coc3cc4c(cc3c2=O)CC(O)C(C)(C)O4)ccc2c1C=CC(C)(C)O2 (stereo not given) | 91* | 102* | 99*
CC(C)=CCC1C(=O)C(=O)c2ccccc2C1=O (stereo not given) | -19 | 28 | 3
Cc1ccc(N(C(C)C(=O)Nc2cc([N+](=O)[O-])ccc2C)S(C)(=O)=O)cc1 (stereo not given) | . | 11 | 0
Cc1cc(C)c(NC(=O)CN(c2ccc(Br)cc2)S(C)(=O)=O)c(C)c1 | . | 27 | 7
C[C@H]1CN([C@@H](C)CO)C(=O)Cc2cc(NS(=O)(=O)c3cccs3)ccc2O[C@H]1CN(C)Cc1ccc(-c2ccccc2)cc1 | -10 | 115* | 16
C[C@H](CO)N1C[C@H](C)[C@H](CN(C)Cc2ccc(Cl)c(Cl)c2)Oc2c(NC(=O)Nc3cccc4ccccc34)cccc2C1=O | -12 | 107* | 46
COc1cc(NC(=O)COc2ccc(C(C)C)cc2)ccc1-c1cc2ccccc2oc1=O | . | 32 | 17
C[C@H](CO)N1C[C@H](C)[C@H](CN(C)Cc2ccc(Cl)c(Cl)c2)Oc2c(NS(=O)(=O)c3ccc(Cl)cc3)cccc2C1=O | 90* | 109* | 49
Nc1ccccc1CC(c1c[nH]c2ccccc12)c1c[nH]c2ccccc12 | . | 64 | 12
C[C@@H]1CN([C@H](C)CO)C(=O)Cc2cc(NC(=O)Nc3ccc(F)cc3)ccc2O[C@H]1CN(C)CC1CCCCC1 | -58 | ? | 12
C[C@@H]1CCCCO[C@H](CN(C)Cc2ccc(Cl)c(Cl)c2)[C@@H](C)CN([C@H](C)CO)C(=O)c2cc(NC(=O)Nc3ccccc3)ccc2O1 | 42 | ? | 28
COc1ccccc1-c1c(C(F)(F)F)oc2cc(OCC(=O)OC(C)C)ccc2c1=O | . | 96* | 0
C[C@@H]1CN([C@H](C)CO)C(=O)Cc2cc(NC(=O)CCC(F)(F)F)ccc2O[C@@H]1CN(C)Cc1ccc(Cl)c(Cl)c1 | 35 | 116* | 16
C[C@@H]1CN([C@H](C)CO)C(=O)Cc2cc(NC(=O)Nc3ccccc3)ccc2O[C@H]1CN(C)Cc1ccc(Oc2ccccc2)cc1 | -3 | 72 | 6
